# Measured values: paper PMC12136788
# The full ranking holds about 24,000 sequences; the median of “enrichment r” is about 0.99, and the highest 2% start at about 3.7. These entries were drawn from the full list.
# T1: UNK ZnF1-3 (human, UniProt Q9C0B0 31-174)
# T1 sequence: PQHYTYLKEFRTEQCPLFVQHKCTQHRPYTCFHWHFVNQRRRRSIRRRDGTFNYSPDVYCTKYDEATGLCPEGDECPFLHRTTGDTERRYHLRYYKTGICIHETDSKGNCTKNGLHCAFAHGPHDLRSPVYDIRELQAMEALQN
# B1: chr7:7679991:7679992:-_ENSG00000106399_ENST00000396682|hu_hu|hu_hu_hu_mus_False|48_88 (ssRNA)
# RNA: GGGAGUUCUACAGUCCGACGAUCUGGGAUGAAUCUUUUCCAGCUUCCCUACGAAGCACACGGGCCGGUCGAUAUACUGUGGUAACAUGCCGGCGUUGACGCGCGCUUUGGGGAGCUGCAUUAUGUCCUCCAUGAUUCUGCCGCCAACAGAGGAUUGAGCAUCA
# B2: chr9:56909451:56909452:+_ENSMUSG00000032290_ENSMUST00000034832|mus_hu|motif|central (ssRNA)
# RNA: GGGAGUUCUACAGUCCGACGAUCCAUAAGUGCACACACACACACACACAGAAUGACAGAAAGGACUGGAAUACACGCCCGGCUUAUAAACGUGCUUGGCACUCAGGACGAUCUCUAGAAUAUGUAACUUGGUCAAGCUCUCUGCAACAGAGGAUUGAGCAUCA
# B3: 62695852_62700603_289_3pUTR_ENSMUSG00000042211_ENSMUST00000048688|mouse|control|control (ssRNA)
# RNA: GGGAGUUCUACAGUCCGACGAUCAGCUUCCGAGAGAGGCAUUCCAUGCACAUGAUGUCCUGUAGUGGCAGGUACCUGAAGAUAUGACAGAGCACUUCAUGUGACAGCUGGUUCAUGUAGUCCUUCUCUUCAUCGGCUGUCAUUCAACAGAGGAUUGAGCAUCA
# B4: chr7:151048522:151048523:+_ENSG00000013374_ENST00000566856|hu_mus|hu_hu_hu_mus_True|58_78 (ssRNA)
# RNA: GGGAGUUCUACAGUCCGACGAUCCUGUUUCUUAUUUAUUACGAUCUUGAUGUAAUUUUCUUGAAGUCCGAAAGUUUCAGCUAUUUUACACCUCAGGUCUCUACCAGUGACAUGCAAGCGGGUCUCCAACAAGCUUUUCUUAUCCAACAGAGGAUUGAGCAUCA
# B5: chr14:78183846:78183847:+_ENSG00000119705_ENST00000557342|hu_hu|hu_hu_hu_mus_False|18_108 (ssRNA)
# RNA: GGGAGUUCUACAGUCCGACGAUCUCUGUCUCAAAAAUCUUCAUCAGAUGUUUGAGCUCCGUGCAAAGCCUUUGCUCUUUGAGCUUGAACGUGGAUCUAUGGGAGGGAAAGCACUGUAUUUUCCUGUAAUUUUUUUUUUAAAGACAACAGAGGAUUGAGCAUCA
# B6: chr1:220276048:220276049:+_ENSG00000067704_ENST00000302637|hu_hu|hu_hu_hu_mus_True|78_108 (ssRNA)
# RNA: GGGAGUUCUACAGUCCGACGAUCGCAAACAGCUUCAUUGGCGGGAAUUGUCCAAGGUUGUGUGGUCCAAACUAAAACGCUAACAGGGGAUGAGGCAUCUGUAAGAGACUCCAACUUCGGAGGAGGUCUCAGGAGGGGGAAUCUCAACAGAGGAUUGAGCAUCA
# B7: 27242051_27281840_773_CDS_ENSMUSG00000009621_ENSMUST00000056176|mouse|control|control (ssRNA)
# RNA: GGGAGUUCUACAGUCCGACGAUCCAGCUCACUGUUUCUUAGUCCAAAUUUGUCAUGGCAGACUUUGAGGAAGGUGCGAAUAUUCUUCAGACACAAGAACUGGGACAUCUGCGGCCGGAAGUUGAUGUCCUUAAGGUCGAUGGACAACAGAGGAUUGAGCAUCA
# B8: chr20:43533646:43533647:+_ENSG00000166913_ENST00000353703|hu_mus|FALSE|FALSE (ssRNA)
# RNA: GGGAGUUCUACAGUCCGACGAUCGAAAUUCAGCGCCAGGCCGAGGCGAAUCGGGUGUGUAGGCUGCAUUUCUUUCUUGCUGAUUUCAAAUGCUUCUUGGUAAGCCUGCUGGGAGUUGGACACCGUGGUUUGUUUAUUUUCUCCCAACAGAGGAUUGAGCAUCA
# B9: chr1:171751117:171751118:+_ENSG00000010165_ENST00000361735|hu_hu|motif|central (ssRNA)
# RNA: GGGAGUUCUACAGUCCGACGAUCCUUUUAGGUAAGAGGUUCAUGUUCCUACUGCCGAAGCUGCGUUUUCAAGACUCCCCGGUUCCCUGUGAGAUACCAUUUGAGGAGCUUGCCCACCACACGCAGGCUCCGGGACACUGCAGUCAACAGAGGAUUGAGCAUCA
# B10: chr10:120833061:120833062:-_ENSG00000107581_ENST00000369144|perfect_dup|motif|central (ssRNA)
# RNA: GGGAGUUCUACAGUCCGACGAUCUUGGGACUCUUCUUUAGCAGCUUCUGUUUUUUCCUCUGCUAAUUUCAAAUAUGCCCGGACAACAUCUUCUAAAGAUUUAAUGUUUACCUGUUGGCAUAUGUUCUUAUAUUGAUAUAACCCCAACAGAGGAUUGAGCAUCA
# B11: 18861418_18861648_5666_CDS_ENSG00000157106_ENST00000446231|human|control|control (ssRNA)
# RNA: GGGAGUUCUACAGUCCGACGAUCCAGCCUAGGGUCAUCCUCAUCUAAAGGAAUUUGACCAGCGUUGAGUUUAAGGAAAGUAAAGUAUGCACUGCAAGAGAGUUUGUACAGGCUGAAUAUUCUAUCUACAACUUUCCUCCACACCAACAGAGGAUUGAGCAUCA
# B12: chr11:48615247:48615248:+_ENSMUSG00000020372_ENSMUST00000020640|perfect_dup|FALSE|FALSE (ssRNA)
# RNA: GGGAGUUCUACAGUCCGACGAUCUCCAUCCCAGGAGCCUGAGAGGGCAAACUGGCCAUCUGAGGAGAUAACCACAUCACUAACAAAGUGGGAGUGACCCCGCAGAGCACGCUGUGGAAUUCCAUAGUUGGUCUCAUCCCUGGUCAACAGAGGAUUGAGCAUCA
# B13: chr5:110835399:110835400:-_ENSG00000164211_ENST00000296632|hu_hu|motif|central (ssRNA)
# RNA: GGGAGUUCUACAGUCCGACGAUCUGAGAGCCUGUCUCAAAAUUUAAAAAAAAAAAAGUGAAAAUGCCCUCUCUUAGAUAGCGGUUUACUUUAGGAAUAAAACCAAACAUUGUACUAGUGAACCAAAAACAUUUCAAAUUUUUCCAACAGAGGAUUGAGCAUCA
# B14: chr1:39494564:39494565:+_ENSG00000168653_ENST00000372967|hu_hu|hu_hu_hu_mus_True|68_78 (ssRNA)
# RNA: GGGAGUUCUACAGUCCGACGAUCAUGCAUUCGCCUCAUCGUUUUGUACCGAAGCAAACACUCUACGAAAUCAUCAUACUCUAUCUUGCACUCCUUUUUCGCCCGGGUCCCACCGAUCCCGUGUGCACACUCUAUCCACUCUUUCAACAGAGGAUUGAGCAUCA
# Target: T1, UNK ZnF1-3
# Assay: nsRBNS (natural sequence RNA bind-n-seq); RBNS binding buffer (assumed for nsRBNS): 25 mM Tris pH 7.5, 150 mM KCl, 3 mM MgCl2, 0.01% Triton X-100, 500 ug/ml BSA, 20 U/ml SUPERase-In, 4 C; UNK is unkempt and MSI1 is Musashi-1; names of the RNAs are library labels; protein concentration not given here; high values mean tight binding
row,Binder,binding signal [enrichment R]
1,B1,0.421
2,B2,1.4
3,B3,1.2
4,B4,0.64
5,B5,1.24
6,B6,1.64
7,B7,1.21
8,B8,0.604
9,B9,0.55
10,B10,0.789
11,B11,1.36
12,B12,1.14
13,B13,1.93
14,B14,0.667
